This is an account of results in the supplement of paper PMC11219838.

One experiment concerns Caenorhabditis elegans dauer (daf-2(e1370)). The experiment can be described thus: proportion of mobile C. elegans dauer larvae relative to DMSO control (fraction of DMSO control); higher = more viable, less nematicidal, active = 0.63 or less; extreme values may be limits of the assay. The note with it: 60 µM; 5 days; temperature: 20 °C. The method in brief:
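Synchronized C. elegans larvae were kept for 48 h at 25 °C on MYOB plates seeded with E. coli OP50 to induce dauer formation, and roughly 20 dauers were transferred into each well of a 96-well plate containing liquid NGM. Compound was pinned in to a final concentration of 60 µM with 0.6% v/v DMSO, and the sealed plates were shaken at 200 rpm for 5 days at 20 °C. The fraction of mobile worms was scored under a dissection microscope against DMSO-only wells and averaged across two biological replicates.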
Turning to `Cc1ccc(OCc2nc(-c3ccccn3)no2)cc1C`, the “proportion of mobile C. elegans dauer larvae” value is 1 (inactive).

Turning to `Cc1ccc(-c2noc(COc3ccccc3C)n2)cc1`, the “proportion of mobile C. elegans dauer larvae” value was 1 (inactive).

On to `O=C(CSc1nnc(-c2ccco2)o1)Nc1ccc(Br)cc1`, for which the “proportion of mobile C. elegans dauer larvae” value was 1 (inactive).

On to `COc1ccc(Cl)cc1-c1noc(-c2ccccc2C)n1`, for which the “proportion of mobile C. elegans dauer larvae” value was 1 (inactive).

For the compound `Cc1cc(C)c(CSc2nnc(-c3ccccc3)o2)c(C)c1`, the “proportion of mobile C. elegans dauer larvae” value is 1 (inactive).

Take `COc1ccc(-c2noc(COc3ccc(Br)c(C)c3)n2)cc1`: the “proportion of mobile C. elegans dauer larvae” value was 1 (inactive).

Turning to `Cc1cccc(-c2noc(-c3cc(Cl)ccc3Cl)n2)c1`, the “proportion of mobile C. elegans dauer larvae” value is 1 (inactive).

On to `Cc1cc(OCc2nc(-c3ccccc3)no2)cc(C)c1Cl`, for which the “proportion of mobile C. elegans dauer larvae” value is 1 (inactive).

Consider `O=C(CSc1nnc(-c2ccccc2Cl)o1)c1ccc2c(c1)CCCC2`, for which the “proportion of mobile C. elegans dauer larvae” value was 1 (inactive).

Consider `CCn1c(SCc2ccc(OC)cc2)nnc1-c1ccco1`, for which the “proportion of mobile C. elegans dauer larvae” value is 1 (inactive).

Regarding `COc1ccc(Cl)cc1-c1nnc(SCC(=O)Nc2nccs2)o1`, the “proportion of mobile C. elegans dauer larvae” value was 1 (inactive).

In the case of `COc1ccc(-c2noc(C34CC5CC(CC(C5)C3)C4)n2)cc1`, the “proportion of mobile C. elegans dauer larvae” value is 1 (inactive).

Take `COc1nc2ccc(C)cc2cc1-c1noc(-c2cccnc2)n1`: the “proportion of mobile C. elegans dauer larvae” value is 1 (inactive).

`Clc1ccc(-c2nnc(SCc3ccccc3)o2)c(Cl)c1`: the “proportion of mobile C. elegans dauer larvae” value was 1 (inactive).

For `CCOc1ccc(NC(=O)CSc2nnc(-c3ccccc3Cl)o2)cc1`, the “proportion of mobile C. elegans dauer larvae” value was 1 (inactive).

As for `Cc1cc(OCc2nc(-c3ccc(NC(=O)c4ccc5c(c4)OCO5)cc3)no2)ccc1Cl`, the “proportion of mobile C. elegans dauer larvae” value was 1 (inactive).

As for `O=C(CSc1nnc(-c2ccc(Cl)cc2)o1)Nc1ccccc1C(F)(F)F`, the “proportion of mobile C. elegans dauer larvae” value was 1 (inactive).

In the case of `O=C(CSc1nnc(-c2cccc(Br)c2)o1)N1CCCCC1`, the “proportion of mobile C. elegans dauer larvae” value is 1 (inactive).

As for `CC(Oc1ccccc1)c1nc(-c2cccnc2)no1` (stereo unspecified), the “proportion of mobile C. elegans dauer larvae” value is 1 (inactive).

Consider `c1ccc(COc2cccc(-c3nc(-c4ccncc4)no3)c2)cc1`, for which the “proportion of mobile C. elegans dauer larvae” value is 1 (inactive).

Regarding `Cc1cc(C)cc(OCc2nc(-c3cc(C)nc4ccccc34)no2)c1`, the “proportion of mobile C. elegans dauer larvae” value is 1 (inactive).

In the case of `CCOc1ccccc1-c1nnc(SCC(=O)Nc2nc(C)cs2)o1`, the “proportion of mobile C. elegans dauer larvae” value was 1 (inactive).

With `Clc1ccc(CSc2nnc(-c3ccccc3)o2)c(Cl)c1`, the “proportion of mobile C. elegans dauer larvae” value is 1 (inactive).

On to `O=C(CSc1nnc(-c2ccc(Cl)cc2)o1)c1ccccc1`, for which the “proportion of mobile C. elegans dauer larvae” value was 1 (inactive).

For `COc1ccccc1CC(=O)Nc1ccc(-c2noc(-c3ccc(Cl)cc3)n2)cc1`, the “proportion of mobile C. elegans dauer larvae” value was 1 (inactive).

As to `Cc1ccc(-c2nc(-c3ccc4c(c3)OCO4)no2)cc1`, the “proportion of mobile C. elegans dauer larvae” value was 1 (inactive).

For the compound `Cc1cccc(-c2noc(COc3ccccc3Cl)n2)c1`, the “proportion of mobile C. elegans dauer larvae” value was 1 (inactive).

Consider `COc1ccc(-c2nnc(SCc3ccccc3C)o2)cc1`, for which the “proportion of mobile C. elegans dauer larvae” value is 1 (inactive).

Turning to `CCOc1cc(-c2nc(-c3ccc(C)nc3OC)no2)cc(OCC)c1OCC`, the “proportion of mobile C. elegans dauer larvae” value is 1 (inactive).

For the compound `Clc1ccc(OCc2nc(-c3cccs3)no2)cc1`, the “proportion of mobile C. elegans dauer larvae” value is 1 (inactive).

Regarding `c1ccc(-c2noc(COc3cccc4ccccc34)n2)nc1`, the “proportion of mobile C. elegans dauer larvae” value was 1 (inactive).

Consider `COc1ccc(C(=O)CSc2nnc(-c3cccc4ccccc34)o2)cc1`, for which the “proportion of mobile C. elegans dauer larvae” value was 1 (inactive).

As to `Cc1ccc(-c2nc(-c3cccnc3)no2)cc1Cl`, the “proportion of mobile C. elegans dauer larvae” value was 1 (inactive).

With `Cc1ccc(-c2noc(-c3ccccc3C)n2)cc1`, the “proportion of mobile C. elegans dauer larvae” value is 0.562 (active).

As to `Fc1cccc(-c2nc(-c3cccnc3)no2)c1`, the “proportion of mobile C. elegans dauer larvae” value is 1 (inactive).

Take `Cc1ccc(OCc2nc(-c3cccnc3)no2)c(Br)c1`: the “proportion of mobile C. elegans dauer larvae” value was 1 (inactive).

In the case of `C=C(C)COc1ccc(-c2nc(-c3cccnc3)no2)cc1`, the “proportion of mobile C. elegans dauer larvae” value is 1 (inactive).

`COc1ccc(-c2noc(COc3ccc(Cl)cc3Cl)n2)cc1`: the “proportion of mobile C. elegans dauer larvae” value was 1 (inactive).

Another experiment deals with Ditylenchus dipsaci. The experiment can be described thus: proportion of mobile D. dipsaci (mixed stage) relative to DMSO control (fraction of DMSO control); higher = more viable, less nematicidal, active = 0.86 or less; extreme values may be limits of the assay. The note with it: 60 µM; 5 days; temperature: 20 °C. In outline:
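Ditylenchus dipsaci nematodes were cultured on pea plants in Gamborg B-5 agar, then extracted into water through a filter funnel, and roughly 20 worms in distilled water were placed in each well of a 96-well plate. Compound was pinned in to a final concentration of 60 µM (0.6% v/v DMSO), and the sealed plates were shaken at 200 rpm for 5 days at 20 °C. Mobile worms were counted under the microscope after 2 µL of 1 M NaOH was added. Mobility is given relative to DMSO controls as the mean of two biological replicates.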
For `Cc1ccc(OCc2nc(-c3ccccn3)no2)cc1C`, the “proportion of mobile D. dipsaci” value was 1 (inactive).

As for `Cc1ccc(-c2noc(COc3ccccc3C)n2)cc1`, the “proportion of mobile D. dipsaci” value is 1 (inactive).

With `O=C(CSc1nnc(-c2ccco2)o1)Nc1ccc(Br)cc1`, the “proportion of mobile D. dipsaci” value was 1 (inactive).

For the compound `COc1ccc(Cl)cc1-c1noc(-c2ccccc2C)n1`, the “proportion of mobile D. dipsaci” value was 1 (inactive).

Regarding `Cc1cc(C)c(CSc2nnc(-c3ccccc3)o2)c(C)c1`, the “proportion of mobile D. dipsaci” value is 1 (inactive).

Regarding `COc1ccc(-c2noc(COc3ccc(Br)c(C)c3)n2)cc1`, the “proportion of mobile D. dipsaci” value was 1 (inactive).

Turning to `Cc1cccc(-c2noc(-c3cc(Cl)ccc3Cl)n2)c1`, the “proportion of mobile D. dipsaci” value is 1 (inactive).

For `Cc1cc(OCc2nc(-c3ccccc3)no2)cc(C)c1Cl`, the “proportion of mobile D. dipsaci” value was 1 (inactive).

For `O=C(CSc1nnc(-c2ccccc2Cl)o1)c1ccc2c(c1)CCCC2`, the “proportion of mobile D. dipsaci” value was 1 (inactive).

As for `CCn1c(SCc2ccc(OC)cc2)nnc1-c1ccco1`, the “proportion of mobile D. dipsaci” value was 1 (inactive).

On to `COc1ccc(Cl)cc1-c1nnc(SCC(=O)Nc2nccs2)o1`, for which the “proportion of mobile D. dipsaci” value is 1 (inactive).

Take `COc1ccc(-c2noc(C34CC5CC(CC(C5)C3)C4)n2)cc1`: the “proportion of mobile D. dipsaci” value was 1 (inactive).

`COc1nc2ccc(C)cc2cc1-c1noc(-c2cccnc2)n1`: the “proportion of mobile D. dipsaci” value is 1 (inactive).

Regarding `Clc1ccc(-c2nnc(SCc3ccccc3)o2)c(Cl)c1`, the “proportion of mobile D. dipsaci” value is 1 (inactive).

With `CCOc1ccc(NC(=O)CSc2nnc(-c3ccccc3Cl)o2)cc1`, the “proportion of mobile D. dipsaci” value was 1 (inactive).

Turning to `Cc1cc(OCc2nc(-c3ccc(NC(=O)c4ccc5c(c4)OCO5)cc3)no2)ccc1Cl`, the “proportion of mobile D. dipsaci” value is 1 (inactive).

For `O=C(CSc1nnc(-c2ccc(Cl)cc2)o1)Nc1ccccc1C(F)(F)F`, the “proportion of mobile D. dipsaci” value is 1 (inactive).

As for `O=C(CSc1nnc(-c2cccc(Br)c2)o1)N1CCCCC1`, the “proportion of mobile D. dipsaci” value is 1 (inactive).

In the case of `CC(Oc1ccccc1)c1nc(-c2cccnc2)no1` (stereo unspecified), the “proportion of mobile D. dipsaci” value was 1 (inactive).

On to `c1ccc(COc2cccc(-c3nc(-c4ccncc4)no3)c2)cc1`, for which the “proportion of mobile D. dipsaci” value is 1 (inactive).

As for `Cc1cc(C)cc(OCc2nc(-c3cc(C)nc4ccccc34)no2)c1`, the “proportion of mobile D. dipsaci” value is 1 (inactive).

Take `CCOc1ccccc1-c1nnc(SCC(=O)Nc2nc(C)cs2)o1`: the “proportion of mobile D. dipsaci” value is 1 (inactive).

As for `Clc1ccc(CSc2nnc(-c3ccccc3)o2)c(Cl)c1`, the “proportion of mobile D. dipsaci” value was 1 (inactive).

Consider `O=C(CSc1nnc(-c2ccc(Cl)cc2)o1)c1ccccc1`, for which the “proportion of mobile D. dipsaci” value is 1 (inactive).

In the case of `COc1ccccc1CC(=O)Nc1ccc(-c2noc(-c3ccc(Cl)cc3)n2)cc1`, the “proportion of mobile D. dipsaci” value is 1 (inactive).

As to `Cc1ccc(-c2nc(-c3ccc4c(c3)OCO4)no2)cc1`, the “proportion of mobile D. dipsaci” value was 1 (inactive).

In the case of `Cc1cccc(-c2noc(COc3ccccc3Cl)n2)c1`, the “proportion of mobile D. dipsaci” value was 1 (inactive).

As for `COc1ccc(-c2nnc(SCc3ccccc3C)o2)cc1`, the “proportion of mobile D. dipsaci” value was 1 (inactive).

Regarding `CCOc1cc(-c2nc(-c3ccc(C)nc3OC)no2)cc(OCC)c1OCC`, the “proportion of mobile D. dipsaci” value was 1 (inactive).

As for `Clc1ccc(OCc2nc(-c3cccs3)no2)cc1`, the “proportion of mobile D. dipsaci” value is 1 (inactive).

With `c1ccc(-c2noc(COc3cccc4ccccc34)n2)nc1`, the “proportion of mobile D. dipsaci” value was 1 (inactive).

Take `COc1ccc(C(=O)CSc2nnc(-c3cccc4ccccc34)o2)cc1`: the “proportion of mobile D. dipsaci” value is 1 (inactive).

In the case of `Cc1ccc(-c2nc(-c3cccnc3)no2)cc1Cl`, the “proportion of mobile D. dipsaci” value is 1 (inactive).

On to `Cc1ccc(-c2noc(-c3ccccc3C)n2)cc1`, for which the “proportion of mobile D. dipsaci” value was 1 (inactive).

In the case of `Fc1cccc(-c2nc(-c3cccnc3)no2)c1`, the “proportion of mobile D. dipsaci” value is 1 (inactive).

With `Cc1ccc(OCc2nc(-c3cccnc3)no2)c(Br)c1`, the “proportion of mobile D. dipsaci” value was 1 (inactive).

Regarding `C=C(C)COc1ccc(-c2nc(-c3cccnc3)no2)cc1`, the “proportion of mobile D. dipsaci” value is 1 (inactive).

On to `COc1ccc(-c2noc(COc3ccc(Cl)cc3Cl)n2)cc1`, for which the “proportion of mobile D. dipsaci” value is 1 (inactive).
